Results as given in PubChem BioAssay (NCI).
The panel holds about 83,000 compounds, 20% with a hit somewhere; the sample as a whole holds those more often.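 The test compound was applied at a single concentration to cells in 96-well plates for 48 hours, and percent growth was recorded.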 Calls of active or inactive are those of the source. How the source made its calls: active means growth percent below 10; inactive means the rest.

Tests used:
Assay in all cases: NCI-60 one-dose screen, 48 h (100 = growth as untreated, 0 = no growth, -100 = all killed)
Conditions in all cases: 10 µM unless noted
[1] = tested on: HCT-15 colon
[2] = tested on: HT29 colon
[3] = tested on: SNB-75 CNS
[4] = tested on: SNB-19 CNS
[5] = tested on: U251 CNS
[6] = tested on: PC-3 prostate
[7] = tested on: SK-MEL-5 melanoma
[8] = tested on: UACC-62 melanoma
[9] = tested on: LOX IMVI melanoma
[10] = tested on: SK-MEL-28 melanoma
[11] = tested on: SK-MEL-2 melanoma
[12] = tested on: EKVX NSCLC
[13] = tested on: SN12C renal
[14] = tested on: UO-31 renal
[15] = tested on: TK-10 renal
[16] = tested on: ACHN renal
[17] = tested on: CAKI-1 renal
[18] = tested on: A498 renal
[19] = tested on: CCRF-CEM leukemia
[20] = tested on: MOLT-4 leukemia

Measured: growth

CC1=CCC[C@@H]2C1(C)CC[C@H](C)[C@@]2(C)CC1=CC(=O)C(SC(C)(C)C)=CC1=O (stereo not given in full)
inactive: [1] 86.4% | [2] 77% | [3] 77.4% | [4] 94.5% | [5] 85% | [6] 56.1% | [7] 78.4% | [8] 67.1% | [9] 74.6% | [10] 94.2% | [11] 97.3% | [12] 70.7% | [13] 86.8% | [14] 66.2% | [15] 98.8% | [16] 77.5% | [17] 78.4% | [18] 88.6% | [20] 36%
active: [19] -23.5%

COc1ccc(-c2oc(=O)ccc2-c2cc(OC)c(OC)c(OC)c2)cc1O
inactive: [1] 27.1% | [4] 22.9% | [5] 22.7% | [6] 38.1% | [7] 12.1% | [8] 21.1% | [9] 44.4% | [10] 39.3% | [11] 39.9% | [12] 49.5% | [13] 36.8% | [14] 21.9% | [15] 61.6% | [16] 56% | [20] 20.5%
active: [2] 3.93% | [3] -1.81% | [17] -11.6% | [18] -1.78% | [19] 4.14%

O=C(CCCCNC(=O)c1cc(=O)c(O)co1)Nc1ccccc1
active: [19] 6.26%
inactive: [1] 49% | [2] 98.2% | [3] 84.9% | [4] 102% | [5] 92.8% | [6] 95.9% | [7] 98.6% | [8] 90.1% | [9] 45.3% | [10] 103% | [11] 98.8% | [12] 95.6% | [13] 88.4% | [14] 76.4% | [15] 98.3% | [16] 31.5% | [17] 94.3% | [18] 98.2% | [20] 20.3%

CN1CCN(Cc2cc(NC(=O)c3cccc(C#Cc4cccc5[nH]nc(N)c45)c3)cc(C(F)(F)F)c2)CC1
active: [2] -15.8% | [7] -5.74% | [9] -90.1% | [10] -60.5% | [14] -17% | [16] 4.75% | [19] -8.44% | [20] -35.2%
inactive: [1] 10.8% | [3] 22.9% | [4] 52.1% | [5] 22.2% | [6] 27.4% | [8] 12.1% | [11] 17.8% | [12] 46% | [13] 19.3% | [15] 61.4% | [17] 70.8% | [18] 42.6%

Cc1nc2ccccc2c(/C=C/c2ccc(C(F)(F)F)cc2)c1C(=O)/C=C/c1ccccc1
inactive: [3] 31.3% | [6] 12%
active: [1] -49.4% | [2] -29.2% | [4] -66.5% | [5] -84.1% | [7] -79% | [8] -39.8% | [9] -92.2% | [10] -52.2% | [11] -43.6% | [12] 8.76% | [13] -25.9% | [14] -96.1% | [15] 7.75% | [16] -54.6% | [17] 0.887% | [18] -31.4% | [19] 5.84% | [20] 4.86%

CC(C)CN1CC(C(=O)Nc2ccc3c(c2)-c2ccccc2C3)CC1=O (stereo not given)
inactive: [1] 49.7% [50 µM] | [2] 87.8% [50 µM] | [3] 45.7% [50 µM] | [4] 72.1% [50 µM] | [5] 72.8% [50 µM] | [6] 57.1% [50 µM] | [7] 69.4% [50 µM] | [8] 47.3% [50 µM] | [9] 75.9% [50 µM] | [10] 80% [50 µM] | [11] 81.8% [50 µM] | [12] 70.8% [50 µM] | [13] 72.5% [50 µM] | [14] 43.7% [50 µM] | [15] 87.2% [50 µM] | [16] 64.8% [50 µM] | [17] 62.5% [50 µM] | [18] 85.8% [50 µM] | [19] 74.5% [50 µM] | [20] 61.8% [50 µM]

CCOC(=O)n1cc(-c2nonc2-c2cn(C)c3ccccc23)c2ccccc21
inactive: [1] 31.2% | [2] 12.8% | [3] 16.3% | [4] 35.3% | [5] 26.7% | [6] 48.1% | [7] 46.3% | [8] 30.6% | [9] 41.7% | [10] 57.4% | [11] 37.3% | [12] 55.7% | [13] 45.1% | [14] 42.9% | [15] 63.2% | [16] 43.2% | [17] 29.4% | [18] 15.2% | [19] 21.6% | [20] 23.2%

Cn1cc(-c2csc(-c3cn(C)c4ccc(Br)cc34)n2)c2cnccc21
inactive: [11] 47.7% | [18] 68.7%
active: [1] -78.6% | [2] -76.2% | [3] -93.6% | [4] -86.9% | [5] -80.4% | [6] -74.9% | [7] -55.7% | [8] -78% | [9] -92.1% | [10] -96% | [12] -79.1% | [13] -91.5% | [14] -89.9% | [15] -75.7% | [16] -99.5% | [17] -82.2% | [19] -38.1% | [20] -58.9%

O=C(/C=C/C12c3ccccc3C(c3ccccc31)C1C(=O)NC(=O)C12)c1ccc(F)cc1 (stereo not given)
inactive: [4] 10.6% | [7] 10.8% | [12] 19.1% | [13] 11.2% | [14] 15.8% | [15] 16.8% | [17] 16.7%
active: [1] -10.6% | [2] -3.81% | [3] 7.89% | [5] -44.4% | [6] 8.91% | [8] -55.6% | [9] -53.9% | [10] 6.45% | [11] -52.2% | [16] 4.11% | [18] -6.86% | [19] -0.929% | [20] 2.98%

N/C(=N\c1nc2ccccc2s1)NC(=NC1CCCCC1)NC1CCCCC1
inactive: [3] 23.1% | [6] 24.2% | [8] 52.8% | [11] 41% | [12] 45.7% | [13] 33.8% | [14] 20.1% | [15] 69.2% | [16] 17.1% | [17] 23.2% | [18] 45.8%
active: [1] 1.34% | [2] 6.19% | [4] 4.28% | [5] -56.2% | [7] -74.8% | [9] -100% | [10] -73.8% | [19] -1.74% | [20] 4%

N#C/C(=C\c1ccc(Cl)cc1Cl)C(=O)Nc1ncc(Cc2ccc(Cl)c(Cl)c2)s1
inactive: [1] 37.7% | [2] 66.3% | [3] 97.9% | [4] 97.7% | [5] 90.9% | [6] 79.3% | [7] 97.8% | [8] 35.2% | [9] 34.4% | [10] 99.6% | [11] 88.8% | [12] 96.1% | [13] 92.2% | [14] 65.7% | [15] 80.7% | [16] 47.7% | [17] 52.3% | [18] 101% | [19] 87.7% | [20] 92.9%

O=C1NC(=Nc2ccc(O)cc2)S/C1=C\c1cccs1
inactive: [1] 20.9% | [2] 89.7% | [4] 32.4% | [5] 25.2% | [7] 47.8% | [8] 46.1% | [9] 32.1% | [10] 75.6% | [11] 97.9% | [12] 38.8% | [13] 46.1% | [14] 52.5% | [15] 69.3% | [16] 30.3% | [17] 40.9% | [18] 15.9% | [19] 11.9% | [20] 23.1%
active: [3] -12.7% | [6] -1.89%

O=C(CSc1nc2ccc([N+](=O)[O-])cc2[nH]1)Nc1cccc([N+](=O)[O-])c1
inactive: [1] 54.4% | [2] 57.6% | [3] 49.5% | [4] 64.2% | [5] 41.5% | [6] 44.8% | [7] 19.7% | [8] 21.1% | [9] 57.8% | [10] 55.7% | [11] 49.2% | [12] 48.8% | [13] 49.6% | [14] 33.4% | [15] 69.5% | [16] 62.5% | [17] 41.2% | [18] 31.7% | [19] 40.8% | [20] 43.6%

N#C/C(=C\c1ccc(-c2ccc(Cl)cc2)o1)c1ccc(Cl)cc1
active: [14] -11.6% | [16] -20.1%
inactive: [1] 79.2% | [2] 61.2% | [3] 14% | [4] 62% | [5] 21.6% | [6] 74.8% | [7] 91.4% | [8] 78.7% | [9] 49.2% | [10] 99.7% | [11] 96.5% | [12] 49.5% | [13] 30% | [15] 14.6% | [17] 38.4% | [18] 82.5% | [19] 66.6% | [20] 85.6%

CS(=O)(=O)Nc1cncc(-c2ccc3ncnc(Nc4ccc(F)c(Cl)c4)c3c2)c1
inactive: [1] 51.1% | [2] 20.7% | [3] 33% | [4] 42.9% | [6] 34.5% | [8] 34.6% | [9] 28.3% | [10] 42.7% | [13] 33.9% | [14] 38.1% | [16] 32.3% | [17] 44.7% | [19] 11.8%
active: [5] 8.79% | [7] -50.1% | [11] 8.23% | [12] 0.905% | [15] -2.22% | [18] -7.33% | [20] -22.8%

CCOC(=O)C1=C(C)N=C2SC=C(c3ccccc3)N2[C@H]1c1cn[nH]c1-c1ccc(Cl)cc1
inactive: [1] 24.6% | [2] 36.8% | [3] 73.8% | [4] 59.2% | [5] 31.2% | [6] 34.7% | [7] 49.7% | [8] 36.2% | [10] 75.2% | [11] 65.6% | [12] 72.3% | [13] 48.8% | [15] 63.3% | [16] 41.1% | [18] 68.8%
active: [9] 5.54% | [14] -33% | [17] -15.1% | [19] -19.8% | [20] -7.33%
